# Values quoted from earlier work in PubChem BioAssay AID977611.
# Out of some 3,900 compounds screened, about 3,900 (100%) were called active. Cut-off not given; nearly all actives show Kd up to about 4200 µM. The set was probably picked from earlier hits. The list shows a part of the results. Numbered stars: 1 amine (or outer) side, 2 acyl side, 3 side chain; on linkers, the order of the positions; unused ones are H or OH. Where a SMILES comes first, the peptide text is derived from it. Non-standard residues stand in square brackets, D forms with d. Square brackets hold non-standard residues; d marks the D form. Residues, ends and D or L forms follow the SMILES beside them. Peptide text beside a SMILES is read from it. X1 = O=C([C@H](Cc1ccc(O[P+](O)(O)O)cc1)N[*:1])[*:2]; Orn(CH(NH2)2) = NC(N)NCCC[C@H](N)C(=O)O
# Test: PubChem AID 977611
# Conditions: PDB protein-ligand complexes, literature Kd
molecule,measurement,setting,value
CCOc1cc(C(=O)O)nc2c(NC(=O)c3cc(O)c4cccc(NC(=O)c5cc(O)c6cccc(NC(=O)c7cc(OCC(C)C)c8cccc(NC(=O)NCCCCOc9cccc(CNC(=O)c%10ccc(S(N)(=O)=O)cc%10)c9)c8n7)c6n5)c4n3)cccc12,Kd,"protein: Human Carbonic Anhydrase II, PDB entry 4lp6",5.36 nM (active)
OS(O)(O)OC1C(OS(O)(O)O)C(OS(O)(O)O)C(OS(O)(O)O)C(OS(O)(O)O)C1OS(O)(O)O (centres undefined),Kd,"protein: HISTIDINE ACID PHOSPHATASE, PDB entry 4aro",160 nM (active)
Cc1cc(OCCCS(C)(=O)=O)cc(C)c1-c1cccc(COc2ccc3c(c2)OC[C@H]3CC(=O)O)c1,Kd,"protein: Free fatty acid receptor 1,Lysozyme hGPR40(L42A,F88A,G103A,Y202F mutant), PDB entry 4phu",12 nM (active)
CN(C)CCCn1cc(C2C(=O)NC(=O)C2c2c[nH]c3ccccc23)c2ccccc21 (centres undefined),Kd,"protein: human PIM1 kinase domain, PDB entry 1xws",10 nM (active)
C[C@H]1O[C@@H](c2cccc(O)c2O)N[C@@H]1C(=O)NCCCN(CCCNC(=O)c1cccc(O)c1O)C(=O)[C@H]1N[C@H](c2cccc(O)c2O)O[C@@H]1C,Kd,"protein: Ferric vibriobactin ABC transporter, periplasmic ferric vibriobactin-binding protein, PDB entry 3r5t",2.65 nM (active)
CN(C)C1=CCN(Cc2ccc(CCCCc3ccc(Cn4cnc5c(N)ncnc54)cc3)cc2)C=C1,Kd,"protein: CHOLINE KINASE ALPHA, PDB entry 3zm9",38 nM (active)
CC[C@H](C)[C@H](NC(=O)[C@@H](NC(=O)[C@H](CC(C)C)NC(=O)[C@@H](N)CO)[C@@H](C)O)C(=O)N[C@@H](Cc1ccc(O[P+](O)(O)O)cc1)C(=O)N[C@@H](C)C(=O)N[C@@H](CCC(N)=O)C(=O)N[C@H](C(=O)N[C@@H](CCC(N)=O)C(=O)N[C@@H](CCCCN)C(=O)O)C(C)C (H-SLTI[X1]AQVQK-OH),Kd,"protein: EWS/FLI1 activated transcript 2(ETA-2), PDB entry 1i3z",131 nM (active)
same,Kd,"protein: SAP, PDB entry 1d4w",120 nM (active)
CC[C@H](C)[C@H](NC(=O)[C@H](CO)NC(=O)[C@H](CO)NC(=O)[C@H](CCC(N)=O)NC(=O)[C@@H](NC(=O)[C@H](CCC(N)=O)NC(=O)[C@H](CCCNC(N)N)NC(=O)[C@H](Cc1ccccc1)NC(=O)[C@@H](NC(=O)[C@@H](N)CCCNC(N)N)[C@@H](C)O)C(C)C)C(=O)N[C@@H](CO)C(=O)N[C@@H](CC(=O)O)C(=O)N[C@@H](Cc1ccccc1)C(=O)N[C@@H](Cc1ccc(O)cc1)C(=O)N[C@@H](CC(=O)O)C(=O)O (H-[Orn(CH(NH2)2)]TF[Orn(CH(NH2)2)]QVQSSISDFYD-OH),Kd,"protein: Lipoprotein outS, PDB entry 4k0u",55 nM (active)
Ac-SISYTDEIEEEDYD-OH,Kd,"protein: Fibronectin, PDB entry 4pz5",121 nM (active)
CC[C@H](C)[C@H](NC(=O)[C@H](CC(=O)O)NC(=O)[C@H](CS)NC(=O)[C@H](CCC(N)=O)NC(=O)[C@@H](NC(=O)CNC(=O)[C@@H](NC(=O)[C@@H](NC(=O)[C@H](CO)NC(=O)[C@H](CO)NC(=O)[C@H](C)N)[C@@H](C)O)[C@@H](C)O)[C@@H](C)O)C(N)=O (H-ASSTTGTQCDI-NH2),Kd,"protein: Dynein light chain 1, cytoplasmic LC8, PDB entry 4qh8",12800 nM (active)
CC[C@H](C)[C@H](NC(=O)[C@H](Cc1ccccc1)NC(=O)[C@@H](NC(=O)[C@H](CO)NC(=O)[C@H](CO)NC(=O)[C@H](C)NC(=O)[C@@H](NC(=O)[C@@H](N)CCCNC(N)N)C(C)C)C(C)C)C(=O)N[C@H](C(=O)O)[C@@H](C)O (H-[Orn(CH(NH2)2)]VASSVFIT-OH),Kd,"protein: Filamin-A, PDB entry 2w0p",300 nM (active)
CC[C@H](C)[C@H](NC(=O)[C@@H](NC(=O)[C@H](CC(C)C)NC(=O)[C@H](CO)NC(=O)[C@@H](N)CCCCN)[C@@H](C)O)C(=O)N[C@@H](Cc1ccc(O)cc1)C(=O)N[C@@H](C)C(=O)N[C@@H](CCC(N)=O)C(=O)N[C@H](C(=O)N[C@@H](CCC(N)=O)C(=O)N[C@@H](CCCCN)C(=O)O)C(C)C (H-KSLTIYAQVQK-OH),Kd,"protein: SAP, PDB entry 1d4t",650 nM (active)
CC(C)C[C@H](NC(=O)[C@H](CC(C)C)NC(=O)[C@H](CC(N)=O)NC(=O)[C@@H](NC(=O)[C@H](C)NC(=O)[C@H](CCCCN)NC(=O)[C@H](CO)NC(=O)[C@H](CCCCN)NC(=O)[C@@H](NC(=O)[C@@H](N)CC(C)C)C(C)C)[C@@H](C)O)C(=O)N[C@H](C=O)Cc1ccc(O)cc1 (H-LVKSKATNLLY-aldehyde),Kd,"protein: ATP-Dependent Clp Protease Adapter Protein ClpS, PDB entry 2w9r",4800 nM (active)
H-YAESGIQTDL-OH,Kd,"protein: Dynein light chain 1, cytoplasmic, PDB entry 4ds1",17900 nM (active)
C[C@H](N)C(=O)N[C@@H](Cc1c[nH]c2ccccc12)C(=O)N[C@@H](CC(N)=O)C(=O)N[C@@H](CO)C(=O)O (H-AWNS-OH),Kd,"protein: mRNA-capping enzyme subunit alpha Pce1, PDB entry 4pz8",1190 nM (active)
N[C@@H](CC(=O)O)C(=O)N[C@@H](Cc1c[nH]c2ccccc12)C(=O)N[C@@H](CCC(=O)O)C(=O)N[C@@H](Cc1ccccc1)C(=O)O (H-DWEF-OH),Kd,"protein: human protein 25? (MO25?), PDB entry 1upk",400 nM (active)
H-GWNSFQSS-OH,Kd,"protein: GAE domain of ADP-ribosylation factor-binding protein GGA1(GGA1-GAE), PDB entry 2dwx",180000 nM (active)
CSCC[C@H](NC(=O)[C@H](CCCN=C(N)N)NC(=O)[C@H](CCCN=C(N)N)NC(=O)[C@H](Cc1ccccc1)NC(=O)[C@H](CO[P+](O)(O)O)NC(=O)[C@H](CCC(N)=O)NC(=O)[C@H](CCCN=C(N)N)NC(=O)[C@H](CC(C)C)NC(=O)[C@H](CO)NC(=O)[C@H](CCCCN)NC(=O)[C@@H](N)CCCCN)C(=O)N[C@@H](C)C(=O)O,Kd,"protein: Disks large homolog 4, Dlg GK, PDB entry 3wp1",14100 nM (active)
